The campaign covered roughly 220,000 compounds. About 800 (0.36%) were called active. The sample holds actives, similar compounds and a random draw of the others, so the mix is not that of the screen. Values without a mark were called inactive.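 Rule for the calls: active = inhibition above about 50% (limit read from the data); inactive = the rest.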
system: calpain II (m-calpain), Sus scrofa; experiment: m-calpain protease activity blockers – biochemical, fluorogenic peptide substrate, 1536-well, primary screen (AID 1236); details: purified calpain II, 30 min, at 16 µM, hits give high values

Row | SMILES | inhibition
1 | O=C(OCC#CCSc1nnc(-c2ccncc2)o1)c1sc2ccccc2c1Cl | 20.6%
2 | COc1ccc(Cl)cc1C(=O)Nc1ccc(N(C)C(C)=O)cc1 | -12.6%
3 | COCCN(Cc1cc2cc3c(cc2nc1Cl)OCO3)C(=O)c1cccc(C)c1 | 24.9%
4 | NNC(=O)c1cccc(COCC(F)(F)C(F)F)c1 | 20.4%
5 | CO/N=C/c1ccc(N2CCN(C(=O)c3cccc(Cl)c3)CC2)c([N+](=O)[O-])c1 | 53.5% (active)
6 | COc1ccc(C(=O)Nc2cccnc2)cc1C(=O)Nc1cccnc1 | 17.3%
7 | CCCCSc1nc2ccccc2[nH]1 | -22.6%
8 | COc1ccc(-c2nnc3ccc(SCc4ccccc4)nn23)cc1 | -6.26%
9 | CCCN(C(=O)CSc1nnnn1C)c1c(N)n(Cc2ccccc2)c(=O)[nH]c1=O | -5.69%
10 | O=C(CN1C2=NCCN2c2ccccc21)c1cccs1 | -7.58%
11 | COC(=O)c1ccccc1NC(=O)C1CC(=O)N(c2ccc(OC)cc2)C1 (stereo not given) | 4.97%
12 | NS(=O)(=O)c1ccc(CNC(=O)c2cnccn2)cc1 | -9.46%
13 | Clc1ccc(-c2nnc(SCc3nc4ccccc4s3)o2)cc1 | 8.94%
14 | O=C(N/N=C\c1cccc(Br)c1)c1ccccc1-n1cccc1 | 68% (active)
15 | COc1cc(N/C=C2\CC(=O)NC(C)=C2C#N)cc(OC)c1OC | -145%
16 | Cc1ccc2nc(-c3ccccc3)cc(C(=O)O)c2c1 | -19.3%
17 | COc1ccc(C(=O)Nc2ccc(S(=O)(=O)Nc3onc(C)c3C)cc2)cc1OC | 29.6%
18 | COc1cc(NC(=O)c2ccccc2NS(=O)(=O)c2ccc(Cl)s2)cc(OC)c1 | -32.1%
19 | COc1ccc(CN2CCN(Cc3cn(C)nc3-c3ccccc3)CC2CCO)c(C)c1C (stereo not given) | -24.9%
20 | COc1ccccc1NC(=O)c1c(Br)cnn1C | -19.7%
21 | CCOc1c(Cl)cc(/C=N/O)cc1OC | -1.32%
22 | Cc1csc(NC(=O)c2ccc(-c3ccc(Cl)cc3Cl)o2)n1 | -95.3%
23 | COc1ccc(Cl)cc1NC(=O)CN(C)Cc1ccc(OC)c(OC)c1 | 30.5%
24 | CN(C)CCCSc1ccccc1NC(=O)/C=C/c1ccccc1 | -17.5%

Row | SMILES | inhibition
25 | CCCc1cc(-c2n[nH]c(=S)n2Cc2ccccc2)cs1 | 67.9% (active)
26 | CC(=O)c1ccc(NC(=O)N[C@@H](Cc2ccccc2)C(=O)O)cc1 | 5.25%
27 | N#CCCCn1c(O)c(N=NC(=O)C(O)c2ccccc2)c2ccccc21 (stereo not given) | -3.6%
28 | O=C(Nc1ccc2c(c1)CCC2)c1cccc(S(=O)(=O)Nc2ccccc2Cl)c1 | 55.1% (active)
29 | C#CCSc1nnc(-c2sc3ccccc3c2Cl)o1 | 50.5% (active)
30 | CCS(=O)(=O)c1cc([N+](=O)[O-])c(Sc2ccccc2N)s1 | 3.47%
31 | O=C(c1cccc(F)c1)N1CCN(c2ccc([N+](=O)[O-])c(N3CCCCC3)c2)CC1 | 5.06%
32 | O=C(Oc1cccc(NC2=NS(=O)(=O)c3ccccc32)c1)c1ccncc1 | -20.9%
33 | O=[N+]([O-])c1ccc(N2CCSCC2)cc1O | 2.99%
34 | Cc1ccc(Cl)cc1-c1ccc(/C=N/n2cnnc2)o1 | 4.96%
35 | COC(=O)Cn1c(O)c(N=NC(=O)OC)c2ccccc21 | -10.4%
36 | CC1=NNC(=O)C1CCC(=O)N/N=C\c1cccc(Cl)c1 (stereo not given) | -0.56%
37 | COc1cc(C(=O)NCc2ccc3c(c2)cc(C)n3C)cc(OC)c1OC | 65% (active)
38 | Cc1cc(-c2ccc(/C=N/n3cnnc3)o2)c([N+](=O)[O-])cc1C | 34.4%
39 | Cc1sc2nc(COC(=O)C(NC(=O)c3ccc(Cl)cc3Cl)C(C)C)[nH]c(=O)c2c1C (stereo not given) | -7.99%
40 | Cc1cccc2cc3c(N)c(C(=O)N4CCCc5ccccc54)sc3nc12 | -64.7%
41 | O=C(Nc1cc2c3c(c1)C1CCCC1CN3CC1CCCC21)c1ccc([N+](=O)[O-])cc1 (stereo not given) | -34.8%
42 | COc1ccc(OCC(=O)NNC(=O)c2ccc(-c3ccccc3)cc2)cc1 | -4.48%
43 | CS(=O)(=O)c1ccc2nc(NC(=O)c3ccc(Cl)nc3)sc2c1 | 8.84%
44 | Nc1cc(C(F)(F)F)ccc1N1CCOCC1 | -2.56%
45 | COc1ccc(S(=O)(=O)N(CC(=O)N/N=C/c2ccccc2C(=O)O)c2ccccc2OC)cc1 | -1.16%
46 | CC1(C)CCSC(/C=C/c2ccccc2)=N1 | -19.7%
47 | CC(C)C[C@H](NC(=O)[C@@H]1O[C@H]1C(=O)O)C(=O)NCCCCN=C(N)N | 98.8% (active)
48 | COc1cc(-n2c(C)nc3cc(C(=O)NCc4ccco4)ccc32)cc(OC)c1OC | 8.54%

Row | SMILES | inhibition
49 | Cn1c(=O)cc(OCC(=O)N2CCN(c3ccccc3F)CC2)c2ccccc21 | -13.2%
50 | O=C1Nc2ccc([N+](=O)[O-])cc2C1=Nc1cccc(CO)c1 | 21.2%
51 | CC1CN/C(=C\C(=O)c2ccc(Br)cc2)C(=O)N1 (stereo not given) | 14.4%
52 | CCc1ccc(Oc2nc([N+](=O)[O-])nn2C)cc1 | -6.47%
53 | Nc1c(Cl)cc(S(N)(=O)=O)cc1S(N)(=O)=O | -2.3%
54 | O=C(CCS(=O)(=O)Cc1ccccc1)Nc1ccc2c(c1)OCCO2 | -23.4%
55 | C=CCn1c(SCc2cccc(F)c2)nc2cc(C(=O)N3CCC(C(N)=O)CC3)ccc2c1=O | -22.9%
56 | Cn1c(N)c(C(=O)COC(=O)C23CC4CC(CC(C4)C2)C3)c(=O)n(C)c1=O | 79.2% (active)
57 | Cn1nc(C(C)(C)C)c(NC(=O)c2sccc2Cl)c1C(C)(C)C | -8.61%
58 | Cc1nn(Cc2ccc(F)cc2)c(C)c1NC(=O)c1cccnc1Cl | 7.19%
59 | Cc1ccc(-n2ncc3c(Nc4cccc(C(=O)O)c4)ncnc32)cc1 | 10.2%
60 | COc1ccc(C(=O)Nc2cc(C)ccc2NC(=O)COc2ccccc2)cc1 | 51.4% (active)
61 | CCCCC(CC)CNC(=O)CCCCn1c(=O)[nH]c2ccsc2c1=O (stereo not given) | 13.6%
62 | CC1(C)OC(=O)C(=CSc2ccc(C(C)(C)C)cc2)C(=O)O1 | -10.7%
63 | CCC/C=C(\CCC)C(NC(=O)Cc1ccccc1)c1ccc(C(=O)OC)cc1 (stereo not given) | 3.04%
64 | CC(C)Oc1ccc(CCc2n[nH]c(=S)n2Cc2ccccc2)cc1 | 53.5% (active)
65 | COc1ccc(/C=N/NC(=O)c2ccc(Cl)cc2)cc1COC(C)=O | 38.9%
66 | CC1=NN(c2ccccc2)C(=O)C1C(=O)c1ccc([N+](=O)[O-])cc1 (stereo not given) | 2.01%
67 | CCn1c(/C=C/Nc2ccccc2)[n+](CC)c2ccc(C(=O)OCC(F)(F)F)cc21 | 52% (active)
68 | COc1ccc(OC)c2[nH]c(=O)c(CCNC(=O)C(=O)c3c[nH]c4ccccc34)cc12 | -38.9%
69 | CCC(C(=O)OCC(=O)Nc1ccc(C(=O)Nc2ccc(OC)cc2)cc1)c1ccccc1 (stereo not given) | 38%
70 | Cc1cc([N+](=O)[O-])c(-c2ccc(/C=N/n3cnnc3)o2)cc1Cl | 58.9% (active)
71 | O=C(c1ccc(Cl)c([N+](=O)[O-])c1)N1CCN(c2ccccc2)CC1 | 14%
72 | C/C(=N\OCC(=O)O)c1ccc(Cl)cc1 | 25.9%

Row | SMILES | inhibition
73 | O=C1OC(OC(=O)c2ccccc2Br)C(N2CCOCC2)=C1Cl (stereo not given) | -3.83%
74 | CC(C)CNC(=S)NC(=O)c1ccc(Cl)cc1 | 11.4%
75 | Cc1cc(NC(=O)/C=C/C(=O)N(CC(=O)NC2CCCC2)c2ccc(F)cc2)no1 | 1.62%
76 | CC(C)Oc1ccc(Cc2n[nH]c(=S)n2Cc2ccccc2)cc1Cl | 15.2%
77 | CCOC(=O)c1ccc2c(c1)nc(C)n2CC | 14.2%
78 | COC(=O)CCCC1=CC2=CC(=O)C(C)(OC(=O)c3cccs3)C(=O)C2=CN1c1cccc(C#N)c1 (stereo not given) | -53.3%
79 | Cc1nc(NC2=NC(C(=O)Nc3ccc(Cl)cc3)CC(=O)N2)nc2ccccc12 (stereo not given) | 6.9%
80 | CCOC(=O)CN(C)S(=O)(=O)c1ccc(-c2cc(C(=O)OC)sc2C(F)(F)F)cc1 | 17.5%
81 | NC(=O)CC[C@@H]1NC(=O)[C@H](CO)NC(=O)c2cc([N+](=O)[O-])cc(I)c2NCC[C@@H](C(N)=O)NC1=O | -33.7%
82 | Cc1[nH]c2ccccc2c1/C=N\NC(=O)Cn1nnc(-c2ccccc2)n1 | 54.8% (active)
83 | C=CCNc1nc(Nc2ccc(Cl)cc2)nc(OC)n1 | -20.2%
84 | Cc1nc(-c2ccccc2)sc1C(=O)/C=C/c1ccccc1 | -0.94%
85 | O=C(CSc1ccc(C(F)(F)F)cc1[N+](=O)[O-])NCCOc1ccccc1 | -9.45%
86 | CCC(=O)Nc1ccc(C(=O)N2CCN(C(=O)c3ccco3)CC2)cc1 | 50.8% (active)
87 | O=C(Nc1ccccc1C(F)(F)F)N1CCCC1c1cccnc1 (stereo not given) | 3.9%
88 | O=c1cc(N2CCN(Cc3ccccc3)CC2)c(-c2ccccc2)n[nH]1 | -13.6%
89 | CCOC(=O)c1cc2c(=O)n3ccccc3nc2n(CC(C)C)c1=NC(=O)c1c(-c2c(F)cccc2Cl)noc1C | -60.6%
90 | CCc1cc(-c2n[nH]c(=S)n2CC(C)C)cs1 | 44.2%
91 | Nc1ccccc1Sc1ccc(C(F)(F)F)cc1[N+](=O)[O-] | 87.2% (active)
92 | Cc1coc2cc3oc(=O)c(CCC(=O)O)c(C)c3cc12 | -98.6%
93 | COc1cc(S(=O)(=O)N(Cc2cccs2)C2CC2)ccc1-n1cnnn1 | 26%
94 | C/C(=N\NC(=O)CNc1cccc2ccccc12)c1ccc(Br)s1 | 17.6%
95 | COC/C=C/C1=CC2=CC(=O)C(C)(OC(=O)CCC(=O)OC)C(=O)C2=CO1 (stereo not given) | -93.8%
